Screens: PubChem BioAssay, The Scripps Research Institute Molecular Screening Center
Most compounds without a hit are left out; they make up all but 2.3% or so of the library.
M1 PAM parental – nonselective activator or artifact in parental CHO-K1 calcium assay; ATP EC20, Fluo-8 calcium fluorescence; 0% at ATP EC20, 100% at ATP max; activation, % at 3 µM; hit rate 0.02% among 360,000; AID 602247;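 active means activation above the run cutoff, the mean activation of all test compounds plus 3 SD, cut at about 40% in these data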;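 further: peak over basal fluorescence ratio in a 140 s read after ATP addition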
CHRM1 agonist – human M1 muscarinic receptor agonism | P11229 | CHO-K1 hM1, Fluo-8 calcium fluorescence, agonist mode; 0% DMSO, 100% acetylcholine EC100 | activation, % at 3 µM | hit rate 0.33% among 360,000 | AID 588814;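 active means activation above the run's mean compound activation plus 3 SD, cut at about 16% in these data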;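 further: peak over basal fluorescence ratio within a 140 s kinetic read after compound addition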
Target sequence (P11229 whole entry, looked up): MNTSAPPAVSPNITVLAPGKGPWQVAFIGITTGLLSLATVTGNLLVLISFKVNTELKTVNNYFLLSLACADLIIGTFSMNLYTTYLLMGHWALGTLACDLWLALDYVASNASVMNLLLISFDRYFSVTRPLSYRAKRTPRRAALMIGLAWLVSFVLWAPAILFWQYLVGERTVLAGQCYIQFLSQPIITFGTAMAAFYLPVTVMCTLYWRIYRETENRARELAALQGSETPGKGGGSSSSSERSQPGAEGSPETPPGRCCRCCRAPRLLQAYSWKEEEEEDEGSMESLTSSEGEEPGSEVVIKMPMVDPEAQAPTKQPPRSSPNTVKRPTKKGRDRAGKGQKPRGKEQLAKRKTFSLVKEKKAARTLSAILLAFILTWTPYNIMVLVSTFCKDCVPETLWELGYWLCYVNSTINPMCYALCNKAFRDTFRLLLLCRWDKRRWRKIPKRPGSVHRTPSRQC
M1 ag parental – M1 agonist counterscreen hit in parental CHO-K1 cells | Fluo-8 calcium fluorescence; scaled to maximal ATP response, vehicle zero | activation, % at 3 µM | AID 602248 | hit rate 0.48% among 360,000; in the data active means activation above about 15%;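 further: untransfected CHO-K1 host cells lacking M1 receptor as counterscreen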
CHRM1 antagonist – human CHRM1 antagonism | P11229 | inhibition, % at 3 µM | hit rate 1.3% among 360,000 | CHO-K1 hM1, Fluo-8 calcium fluorescence, ACh EC80 antagonist;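 active means percent inhibition above its own plate's cutoff, namely the mean of that plate's compound wells plus 3 SD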;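 further: peak over basal fluorescence ratio during 140 s after agonist addition; 0% = ACh EC80 plus DMSO and 100% = DMSO alone without agonist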
CHO-K1 Ca antag – nonselective inhibitor or artifact in parental CHO-K1 cells. inhibition, % at 3 µM. ATP-induced calcium, Fluo-8 fluorescence. hit rate 0.6% among 360,000;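 active means inhibition above a per-plate cutoff, the plate's mean sample inhibition plus 3 SD, cut at about 24% in these data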;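 further: 0% = DMSO plus EC80 ATP and 100% = DMSO alone without ATP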
M1 PAM – human CHRM1 positive allosteric modulation; hit rate 0.088% among 360,000; CHO-K1 hM1, Fluo-8 calcium fluorescence, ACh EC20; 0% = ACh EC20, 100% = maximal ACh; AID 588819; activation, % at 3 µM; in the data active means activation above about 19%, passing the limit was not always enough
* hit, by the source's call.

SMILES	M1 PAM parental	CHRM1 agonist	M1 ag parental	CHRM1 antagonist	CHO-K1 Ca antag	M1 PAM
CC(=O)c1cnc2c(-c3ccc(Cl)cc3)cnn2c1C	-8	0	-1	-8	30*	6
CCCCN(CCCC)c1ccc(C(=O)c2ccccc2C(=O)O)c(O)c1	8	37*	15*	5	-1	-12
CCN(CC)S(=O)(=O)c1ccc(C(=O)NCC2CCCCC2)cc1	5	-9	3	-11	5	9
COc1ccc(/C=C/C(=O)Nc2cccc(C(C)=O)c2)cc1	2	-3	19*	3	4	3
Cc1ccc(C(=O)NC(=S)N2CCN(c3ccc([N+](=O)[O-])cc3)CC2)cc1	13	-10	-1	-10	-6	2
CCCC1=NN2C(=N)/C(=C\c3cc(C)n(Cc4ccccc4)c3C)C(=O)N=C2S1	-17	59*	27*	78*	-5	-27
Cc1c(P(=S)(c2ccccc2)c2ccccc2)[n+]2ccccc2n1C/C=C/c1ccccc1	20	-9	1	56*	-10	-31
CCNC(=O)C1(C)CCCCN1Cc1ccc(C#N)cc1 (centres undefined)	18	-1	0	-16	-7	15
CCN(CC)CCNC(=O)c1ccc(NC(=O)c2cccc(S(=O)(=O)N(C)C3CCCCC3)c2)cc1	10	-8	0	100*	-15	-30
Cc1onc(-c2ccccc2)c1C(=O)NNC(=S)NC(=O)c1ccc2c(c1)OCO2	-13	52*	55*	19	1	-14
Cc1cc(Br)ccc1OCCCCN1CCCCC1	14	-9	5	42*	-5	-26
CCN1CCN(c2c(Cl)cccc2NC(=O)c2ccc([N+](=O)[O-])o2)CC1	22	-7	1	43*	-13	-22
COc1ccc(-c2cnc(C(N)=O)c(=O)[nH]2)cc1	-5	1	-1	-18	9	16
O=C(CSc1nnc(NC(=O)c2c(F)cccc2F)s1)NC1CCCC1	-19	-2	0	8	-6	-7
CN(C)c1nc(N(C)C)nc(N2CCCCC2)n1	-4	-5	0	22*	12	-1
COc1c(O)cc2c(c1O)[C@@H]1OC(CO)C(O)C(O)[C@H]1OC2=O (some centres undefined)	20	7	0	-25	-4	-2
COC(=O)C(NC(=O)c1ccccc1Cl)(Nc1ncc(S(=O)(=O)c2ccc([N+](=O)[O-])cc2)s1)C(F)(F)F (centres undefined)	18	22*	10	10	2	2
CN(C)S(=O)(=O)c1cccc(-c2nn(-c3ccccc3)cc2/C=C(\C#N)c2nc3ccccc3[nH]2)c1	-11	-4	0	-2	24*	5
Cc1ccccc1OCCCc1c(C)n[nH]c1C	6	-7	5	0	0	-1
CCOC(=O)C1(Cc2cccc(OC)c2)CCN(C/C=C/c2ccccc2)CC1	-1	-5	5	10	0	-8
O=C(NCCN1CCOCC1)C1CC(=O)N(c2cccc(C(F)(F)F)c2)C1 (centres undefined)	-14	-2	0	9	-9	-2
CCn1c(=O)c(C(=O)CN2CCCc3ccccc32)c(N)n(Cc2ccccc2)c1=O	2	-6	0	22*	14	-10
Clc1ccc(SCCCN2CCCCC2)cc1	0	-6	1	33*	-11	-17
CCn1c(SCC(=O)NCc2ccc3c(c2)OCO3)nnc1-c1cccs1	29	-6	0	-10	-7	7
CC(=O)Nc1ccc(S(=O)(=O)NCCC(=O)OC(C)C(=O)NC2(C#N)CCCCC2)cc1 (centres undefined)	15	-1	0	-11	-9	9
SMILES	M1 PAM parental	CHRM1 agonist	M1 ag parental	CHRM1 antagonist	CHO-K1 Ca antag	M1 PAM
CN1CCN(c2ccc([N+](=O)[O-])cc2C(=O)c2ccc(Br)cc2)CC1	19	-7	1	21*	-8	-24
CCN(CC)CC(=O)NCC1(c2ccccc2)CCCC1	-6	-8	0	66*	7	-27
COc1ccc2nc(N(Cc3ccccc3)C(=O)CCNC(C)=O)sc2c1	5	-2	0	-5	-12	3
Cc1ccc(S(=O)(=O)ON=C2CCN(S(=O)(=O)c3ccccc3)CC2)cc1	7	0	0	-7	-17	8
O=C(CN1CCOCC1)Nc1ccccc1-c1ccccc1	-7	-4	0	3	10	6
O=C(O)CCCC(=O)Nc1nc(-c2ccc(F)cc2)cs1	9	-2	0	-12	-5	5
O=C(COC(=O)COc1ccccc1F)NCCc1ccc(F)cc1	5	-2	0	-4	-8	1
CCc1cccc(C)c1NC(=S)NCC(c1cccnc1)N(C)C (centres undefined)	-5	-9	17*	-1	8	0
CN(C)CC/C=C1\c2ccccc2Sc2cc(F)c(Cl)cc21	25	-3	2	100*	-5	-24
O=[N+]([O-])c1ccc(NC(=S)NCc2ccc(F)cc2)cc1	-15	8	15	28*	24*	-12
O=C(COC(=O)/C=C/c1ccc(Cl)c(Cl)c1)NC1CCS(=O)(=O)C1 (centres undefined)	-2	1	16*	15	14	-5
CN1CCN(CCNC(=O)c2ccc3nc(-c4ccc(F)cc4)c(-c4ccc(F)cc4)nc3c2)CC1	20	-5	2	45*	-15	-21
CCOC(=O)C1CCCN(C(=O)/C(=C/c2ccco2)NC(=O)c2ccccc2)C1 (centres undefined)	17	48*	0	11	-8	-12
Cn1nc(C(=O)Nc2ccc3c(c2)OCO3)c2ccccc2c1=O	5	2	0	-28	-10	27*
Cc1cc(OCC(=O)N2CCc3ccccc3C2)c(C)cc1Br	13	-1	2	-7	-2	1
C[C@H](O)[C@@H]1C(=O)N2CCc3ccc(-c4ccccc4)cc3[C@@H]2C[C@@H]1N(C)C(=O)NC1CCCCC1	15	-9	0	42*	-13	-10
O=C(O)[C@@H](c1ccccc1)N1Cc2ccccc2C1=O	-10	2	0	-15	30*	14
CCN(CC)CC#CC(C)(C)OC(C)=O	17	-13	1	4	-14	-2
CCc1ccc(C(=O)C(C)OC(=O)Cc2n[nH]c(=O)c3ccccc23)cc1 (centres undefined)	-18	-1	5	14	2	-7
CCOc1ccc(-n2c(-c3ccc(Cl)cc3)c[n+]3c2SCC3)cc1	18	-7	1	50*	-16	-19
